High-throughput results: PubChem BioAssay, The Scripps Research Institute Molecular Screening Center
MITF inh – inhibitors of human MITF | AID 1259374 | inhibition, % at 2.6 µM | AlphaScreen MITF homodimerization, bead proximity signal | 0.91% of 650,000 active; in the data active means inhibition above about 50%;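 further: 0% = vehicle wells with protein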
Target sequence (O75030 whole entry, looked up): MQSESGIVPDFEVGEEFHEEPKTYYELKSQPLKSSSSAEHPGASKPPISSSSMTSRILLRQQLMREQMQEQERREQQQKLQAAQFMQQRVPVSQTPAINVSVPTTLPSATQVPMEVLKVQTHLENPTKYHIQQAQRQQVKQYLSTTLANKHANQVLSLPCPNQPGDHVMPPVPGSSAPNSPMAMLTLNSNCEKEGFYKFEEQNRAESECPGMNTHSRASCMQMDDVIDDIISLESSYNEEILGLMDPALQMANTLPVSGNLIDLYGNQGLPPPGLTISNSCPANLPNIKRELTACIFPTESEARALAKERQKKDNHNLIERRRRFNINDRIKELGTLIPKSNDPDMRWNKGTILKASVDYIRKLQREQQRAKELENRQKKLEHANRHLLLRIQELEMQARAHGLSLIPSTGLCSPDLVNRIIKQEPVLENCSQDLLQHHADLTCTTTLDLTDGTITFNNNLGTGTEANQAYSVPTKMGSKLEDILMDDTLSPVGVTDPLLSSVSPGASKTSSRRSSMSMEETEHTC
TEAD-YAP block – TEAD-YAP interaction inhibition. inhibition, % at 9.12 µM. 1.4% of 640,000 active. HEK-TIYL cells, TEAD-Gal4/YAP UAS-luciferase luminescence; in the data active means inhibition above about 32%;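 further: 0% = median of test compound wells and 100% = reference inhibitor wells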
FBW7 activator – human FBW7 E3 ligase activation, primary screen | 0.13% of 650,000 active | AID 1259310 | Q969H0 | normalized activity (activation), % at 26.1 µM | AlphaScreen FBW7–phospho-cyclin E peptide binding, activator screen; in the data active means normalized activity above about 1.9%;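 further: purified mutant Fbw7 with reduced substrate affinity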
GPR151 activ – human GPR151 activation; activation, % at 11.2 µM; PathHunter beta-arrestin GPR151 cells, luminescence; 1% of 650,000 active; Q8TDV0; in the data active means activation above about 4.9%;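 further: 0% = median of compound wells and 100% = cells with positive control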
* marks the source's active call; other numbers are inactive results. Most compounds without a hit are left out; they make up all but 3.5% or so of the library.

Results for O=C(Nc1cc(-c2ccccc2OCc2ccccc2)ccn1)C1CCOC1 (stereo not drawn) ?
MITF inh: 11.0; TEAD-YAP block: 88.7*; FBW7 activator: -0.1; GPR151 activ: 0.3

What do the screens show for `CCN(CC)c1nc(NCCCN2CCCC2=O)nc(NCCCN2CCCC2=O)n1`?
MITF inh: 5.5; TEAD-YAP block: -0.3; FBW7 activator: 0.0; GPR151 activ: 0.5

What do the screens show for `COCCCNc1ncnc2c1cnn2-c1ccccc1`?
MITF inh: 10.2; TEAD-YAP block: 42.5*; FBW7 activator: -0.1; GPR151 activ: -0.6

How did O=C(NCc1cccnc1)/C(=C/c1ccc(-c2cccc([N+](=O)[O-])c2)o1)S(=O)(=O)c1ccccc1 do in these assays?
MITF inh: 7.4; TEAD-YAP block: 13.7; FBW7 activator: -0.2; GPR151 activ: -0.6

What do the screens show for `C/C(=N\NC(=O)c1n[nH]c2c1CCC2)C1CC1`?
MITF inh: 8.1; TEAD-YAP block: 52.4*; FBW7 activator: -0.1; GPR151 activ: 1.0

What do the screens show for `CCN(CC)Cc1cc(O)c(CN(CC)CC)cc1O`?
MITF inh: 76.0*; TEAD-YAP block: 4.2; FBW7 activator: -0.1; GPR151 activ: -1.0

How did O=C(COc1ccc(Br)cc1Cl)N1CCCCC1 do in these assays?
MITF inh: 5.7; TEAD-YAP block: -18.5; FBW7 activator: 0.0; GPR151 activ: 1.9

How did COc1ccc(-c2ccc(OCCNC(=O)C3CC3)nn2)cc1 do in these assays?
MITF inh: 1.9; TEAD-YAP block: -3.1; FBW7 activator: 0.0; GPR151 activ: 0.6

How did Oc1ccc(/C=N/Nc2nc3ccccc3[nH]2)c(O)c1 do in these assays?
MITF inh: 65.3*; TEAD-YAP block: 16.4; FBW7 activator: -0.5; GPR151 activ: -0.7

What do the screens show for `CC1(C)CC2CC(C)(CN2C(=O)COC(=O)c2ccc([N+](=O)[O-])o2)C1` (stereo not drawn)?
MITF inh: 4.5; TEAD-YAP block: -2.0; FBW7 activator: 0.1; GPR151 activ: 2.1

What do the screens show for `Cc1cnc(Nc2ccc(-n3ccnc3)cc2)nc1Nc1ccc(N2CCOCC2)cc1`?
MITF inh: 5.0; TEAD-YAP block: 51.2*; FBW7 activator: -0.3; GPR151 activ: -1.2

Results for COc1ccc2ccccc2c1/C=C/[N+](=O)[O-] ?
MITF inh: 21.6; TEAD-YAP block: 49.3*; FBW7 activator: 0.1; GPR151 activ: -0.3

What do the screens show for `O=C(CN1C(=O)C2C3CCC(C3)C2C1=O)Nc1ccc([N+](=O)[O-])cc1` (stereo not drawn)?
MITF inh: -16.1; TEAD-YAP block: -14.2; FBW7 activator: 0.5; GPR151 activ: 0.1

Results for Cc1ccc(NC(=O)c2cc([N+](=O)[O-])ccc2O)cc1 ?
MITF inh: 25.8; TEAD-YAP block: 75.8*; FBW7 activator: 0.1; GPR151 activ: -9.7

How did COc1cccc(-c2cc(C(=O)N3CCCC3)no2)c1 do in these assays?
MITF inh: 10.1; TEAD-YAP block: 37.8*; FBW7 activator: 0.1; GPR151 activ: -3.8

How did Nc1cc(Cl)ccc1C(=O)OCC(=O)N1CCc2ccccc21 do in these assays?
MITF inh: 8.7; TEAD-YAP block: -35.6; FBW7 activator: 0.0; GPR151 activ: 1.2

What do the screens show for `CC(NC(=O)C1CCCN(c2nnc(-n3cccc3)s2)C1)C12CC3CC(CC(C3)C1)C2` (stereo not drawn)?
MITF inh: 5.2; TEAD-YAP block: 2.6; FBW7 activator: -0.3; GPR151 activ: 0.1

Results for O=C(CNc1ccc(Cl)cc1)N/N=C/c1ccccc1 ?
MITF inh: -2.3; TEAD-YAP block: -12.1; FBW7 activator: 0.0; GPR151 activ: -0.4

What do the screens show for `NC1=NC(=O)C(C(=O)NC2(C(F)(F)F)Oc3ccc(Cl)cc3O2)S1` (stereo not drawn)?
MITF inh: -6.8; TEAD-YAP block: -13.9; FBW7 activator: -0.1; GPR151 activ: -2.3

How did Cc1cc(NCCc2ccc(O)cc2)nc(Nc2ncccn2)n1 do in these assays?
MITF inh: 6.5; TEAD-YAP block: -14.5; FBW7 activator: -0.1; GPR151 activ: -0.3

How did O=C(O)CCn1c(SCc2cc(=O)n3cc(Br)ccc3n2)nc2ccsc2c1=O do in these assays?
MITF inh: 1.2; TEAD-YAP block: 2.2; FBW7 activator: 0.0; GPR151 activ: 1.2

Results for CCCNc1nc(Nc2nccc3ccccc23)nc2c1ncn2-c1ccsc1 ?
MITF inh: 8.8; TEAD-YAP block: 64.9*; FBW7 activator: -0.2; GPR151 activ: 0.2

How did COc1cccc(C2C(C#N)=C(N)Oc3ccc4ccccc4c32)c1 (stereo not drawn) do in these assays?
MITF inh: 16.5; TEAD-YAP block: 50.1*; FBW7 activator: 0.0; GPR151 activ: -0.5

Results for Cc1ccc(C#N)c(SCc2nnc(-c3ccc(Cl)cc3)o2)n1 ?
MITF inh: 15.5; TEAD-YAP block: 68.2*; FBW7 activator: 0.1; GPR151 activ: -0.4

What do the screens show for `COc1ccc(Cc2cnc(NC(=O)c3ccc(C)cc3)s2)cc1`?
MITF inh: -5.6; TEAD-YAP block: 49.9*; FBW7 activator: -0.2; GPR151 activ: 1.0

Results for COc1cc(Nc2nc(Nc3ccc(C(F)(F)F)cc3)nc3c2ncn3Cc2ccc(C(F)(F)F)cc2)cc(OC)c1OC ?
MITF inh: -1.6; TEAD-YAP block: 6.1; FBW7 activator: 0.1; GPR151 activ: 1.0

How did CN(C)S(=O)(=O)c1ccc(C(=O)Nc2ccc(S(N)(=O)=O)cc2)cc1 do in these assays?
MITF inh: 11.0; TEAD-YAP block: 5.3; FBW7 activator: 0.0; GPR151 activ: -0.1

How did N#Cc1nc(N2CCCCC2)nc(N2CCCCC2)n1 do in these assays?
MITF inh: -2.3; TEAD-YAP block: 0.7; FBW7 activator: -0.2; GPR151 activ: -1.1

What do the screens show for `CN(C)S(=O)(=O)c1cccc(C(=O)Nc2cccc(O)c2)c1`?
MITF inh: -9.8; TEAD-YAP block: 57.6*; FBW7 activator: -0.1; GPR151 activ: 0.3

What do the screens show for `O=C(O)c1cc(-c2ccc3c(c2)OCO3)nc2cc3c(cc12)OCCO3`?
MITF inh: 15.9; TEAD-YAP block: 32.3*; FBW7 activator: 0.2; GPR151 activ: -0.3

How did COCCNc1ccc2ncc(-c3ccc(O)cc3)n2n1 do in these assays?
MITF inh: -22.0; TEAD-YAP block: 58.3*; FBW7 activator: 0.3; GPR151 activ: 0.6

What do the screens show for `COC(=O)CN1C(=O)S/C(=C/c2ccc(Br)cc2)C1=O`?
MITF inh: -9.5; TEAD-YAP block: -5.4; FBW7 activator: -0.2; GPR151 activ: -0.7

How did CCOC(=O)c1oc2ccc3c(c2c1C)C(=O)CC(C)(CC)O3 (stereo not drawn) do in these assays?
MITF inh: 1.1; TEAD-YAP block: -13.3; FBW7 activator: 0.0; GPR151 activ: 0.8
